Measurements taken from PubChem BioAssay (EPA / NIEHS).
Active and inactive are the calls of the source. How the source made its calls: active means hit-call score of the fitted dose curve at least 0.9, where 1 is the maximum; inactive means score below 0.9.

Molecular target: Aryl hydrocarbon receptor (Homo sapiens) (UniProt P35869)
Assay: ATG_Ahr_CIS: Attagene CIS-FACTORIAL HepG2 Assay for human Aryl Hydrocarbon Receptor (Ahr) (AID 2282930)
Conditions: HepG2 AhR cis-factorial reporter transcription; actives raise or lower the signal
How it was run: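 Transient MRTU transfection of HepG2 → 24 h compound exposure → total RNA, oligo(dT) RT → PCR, 6-FAM extension, HpaI cut → CE fluorescence. DMSO = baseline; bidirectional curve fit.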

Aryl hydrocarbon receptor (Homo sapiens), sequence (P35869 whole entry, looked up): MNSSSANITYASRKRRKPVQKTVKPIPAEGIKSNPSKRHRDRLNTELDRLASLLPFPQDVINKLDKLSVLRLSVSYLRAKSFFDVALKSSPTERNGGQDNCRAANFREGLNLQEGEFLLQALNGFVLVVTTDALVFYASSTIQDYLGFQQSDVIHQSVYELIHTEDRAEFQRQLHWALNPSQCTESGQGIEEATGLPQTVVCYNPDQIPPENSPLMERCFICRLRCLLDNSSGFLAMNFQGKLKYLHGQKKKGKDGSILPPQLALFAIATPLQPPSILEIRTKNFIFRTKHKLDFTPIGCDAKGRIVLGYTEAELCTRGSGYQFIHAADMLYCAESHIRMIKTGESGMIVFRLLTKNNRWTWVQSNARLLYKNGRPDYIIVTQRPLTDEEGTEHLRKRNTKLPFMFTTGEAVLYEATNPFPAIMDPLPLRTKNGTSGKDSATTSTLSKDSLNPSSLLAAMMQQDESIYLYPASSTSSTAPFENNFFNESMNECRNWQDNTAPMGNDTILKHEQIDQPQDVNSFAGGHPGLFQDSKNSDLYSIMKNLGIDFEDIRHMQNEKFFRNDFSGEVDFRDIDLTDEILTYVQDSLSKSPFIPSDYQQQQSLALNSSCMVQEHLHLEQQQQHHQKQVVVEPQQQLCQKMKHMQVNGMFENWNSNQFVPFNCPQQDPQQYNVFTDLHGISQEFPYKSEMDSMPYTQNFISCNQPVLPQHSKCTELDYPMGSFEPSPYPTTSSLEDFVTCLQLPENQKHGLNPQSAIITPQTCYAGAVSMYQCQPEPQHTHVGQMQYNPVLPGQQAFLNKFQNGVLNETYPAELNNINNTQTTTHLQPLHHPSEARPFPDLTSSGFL

Compound	outcome	AC50
CC(c1cc(C(C)(C)C)cc(C(C)(C)C)c1O)c1cc(C(C)(C)C)cc(C(C)(C)C)c1O	inactive	–
C=CCCCCCCCCOC(C)=O	inactive	–
CC(Cl)COP(=O)(OCC(C)Cl)OCC(C)Cl (stereo unspecified)	inactive	–
C[Si]1(C)O[Si](C)(C)O[Si](C)(C)O[Si](C)(C)O[Si](C)(C)O1	inactive	–
CC(C)c1ccc(O)c(C(C)C)c1	inactive	–
CC(=O)OCCc1ccccc1	inactive	–
C=C(C)OC(C)=O	inactive	–
CCC1COC(=O)O1 (stereo unspecified)	inactive	–
CCCCCCCCCC(C)=O	inactive	–
Cc1c[nH]c(=O)[nH]c1=O	inactive	–
O=C(O)CC(C(=O)O)S(=O)(=O)O (stereo unspecified)	inactive	–
C=CC(=O)O[C@H]1C[C@@H]2CC[C@@]1(C)C2(C)C	inactive	–
C=CC(=O)OCCCCCCCCCC	inactive	–
CC(=O)CC(=O)Nc1ccccc1C	inactive	–
CCCC(CC)c1ccccc1 (stereo unspecified)	inactive	–
O=C1CCCN1C1CCCCC1	inactive	–
CC1CCC(C(C)(C)S)C(=O)C1 (stereo unspecified)	inactive	–

Compound	outcome	AC50
COC(=O)c1ccc(C(=O)OC)c(C(=O)OC)c1	inactive	–
CCC(C)c1ccccc1 (stereo unspecified)	inactive	–
O=S(=O)(O)c1ccc(Nc2nc(Nc3ccc(C=Cc4ccc(Nc5nc(Nc6ccc(S(=O)(=O)O)cc6)nc(N(CCO)CCO)n5)cc4S(=O)(=O)O)c(S(=O)(=O)O)c3)nc(N(CCO)CCO)n2)cc1	inactive	–
CC(C)(CO)COC(=O)C(C)(C)CO	inactive	–
O=C(O)C1CCC(C(=O)O)CC1 (stereo unspecified)	inactive	–
CC1=CP(=O)(c2ccccc2)CC1 (stereo unspecified)	inactive	–
Cc1cc(=O)[nH]c(=O)[nH]1	inactive	–
CC(C)(C)C1CCC(=O)CC1	inactive	–
CCCCNS(=O)(=O)c1ccc(C)cc1	inactive	–
CCOC(=O)c1ccccc1C	inactive	–
c1ccc2sc(SSN3CCOCC3)nc2c1	–	3.45 µM (active)
CC(C)CCOCc1ccccc1	inactive	–
COc1ccc(-c2coc3cc(O)cc(O)c3c2=O)cc1	–	27 µM (active)
O=C(O)/C=C/c1ccccc1	inactive	–
Nc1ccc(C(=O)O)cc1	inactive	–
CCCCC(CC)COS(=O)(=O)O (stereo unspecified)	inactive	–
CC(C)[N+](C)(CCOC(=O)C1c2ccccc2Oc2ccccc21)C(C)C	inactive	–

Test system: not listed separately
Assay: ATG_AP_1_CIS: Attagene CIS-FACTORIAL HepG2 Assay for human Activator Protein 1 (AP-1) (AID 2282931)
Conditions: HepG2 Attagene cis-factorial AP-1 reporter mRNA; actives raise or lower the signal
How it was run: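 HepG2 cells transiently transfected with cis-element-driven multiplex reporter units; 24 h compound exposure. Reporter mRNA quantified by RT-PCR, FAM-labelled fragments resolved by capillary electrophoresis; bidirectional fit versus DMSO baseline.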

Compound	outcome	AC50
CC(c1cc(C(C)(C)C)cc(C(C)(C)C)c1O)c1cc(C(C)(C)C)cc(C(C)(C)C)c1O	inactive	–
C=CCCCCCCCCOC(C)=O	inactive	–
CC(Cl)COP(=O)(OCC(C)Cl)OCC(C)Cl (stereo unspecified)	inactive	–
C[Si]1(C)O[Si](C)(C)O[Si](C)(C)O[Si](C)(C)O[Si](C)(C)O1	inactive	–
O=C(C=Cc1ccccc1)OCCc1ccccc1	inactive	–
CC(C)c1ccc(O)c(C(C)C)c1	inactive	–
CC(=O)OCCc1ccccc1	inactive	–
C=C(C)OC(C)=O	inactive	–
CCC1COC(=O)O1 (stereo unspecified)	inactive	–
Cc1c[nH]c(=O)[nH]c1=O	inactive	–
C=CC(=O)O[C@H]1C[C@@H]2CC[C@@]1(C)C2(C)C	–	75.3 µM (active)
C=CC(=O)OCCCCCCCCCC	inactive	–
CC(=O)CC(=O)Nc1ccccc1C	inactive	–
CCCC(CC)c1ccccc1 (stereo unspecified)	–	167 µM (active)
COC(=O)c1ccc(C(=O)OC)c(C(=O)OC)c1	inactive	–
O=S(=O)(O)c1ccc(Nc2nc(Nc3ccc(C=Cc4ccc(Nc5nc(Nc6ccc(S(=O)(=O)O)cc6)nc(N(CCO)CCO)n5)cc4S(=O)(=O)O)c(S(=O)(=O)O)c3)nc(N(CCO)CCO)n2)cc1	inactive	–
CC(C)(CO)COC(=O)C(C)(C)CO	inactive	–
Clc1cc(Cl)c(Cl)c(Cl)c1Cl	inactive	–
O=C(O)C1CCC(C(=O)O)CC1 (stereo unspecified)	inactive	–
CC1=CP(=O)(c2ccccc2)CC1 (stereo unspecified)	inactive	–
CC(C)(C)C1CCC(=O)CC1	inactive	–
CCCCNS(=O)(=O)c1ccc(C)cc1	inactive	–
CCOC(=O)c1ccccc1C	inactive	–
c1ccc2sc(SSN3CCOCC3)nc2c1	–	43.2 µM (active)
CC(C)CCOCc1ccccc1	inactive	–
COc1ccc(-c2coc3cc(O)cc(O)c3c2=O)cc1	–	64 µM (active)
O=C(O)/C=C/c1ccccc1	inactive	–
Nc1ccc(C(=O)O)cc1	inactive	–
CCCCC(CC)COS(=O)(=O)O (stereo unspecified)	inactive	–
CC(C)[N+](C)(CCOC(=O)C1c2ccccc2Oc2ccccc21)C(C)C	inactive	–

Test system: not listed separately
Assay: ATG_AP_2_CIS: Attagene CIS-FACTORIAL HepG2 Assay for human Activator Protein 2 (AP-2) (AID 2282932)
Conditions: HepG2 AP-2 cis-reporter, Attagene transcription factor profiling; actives raise or lower the signal
How it was run: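 Step one: transient transfection of HepG2 with reporter transcription units. Step two: 24 h chemical exposure. Step three: RNA extraction, RT-PCR, labelled fragment analysis by capillary electrophoresis; DMSO serves as baseline.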

Compound	outcome	AC50
C=CCCCCCCCCOC(C)=O	inactive	–
CC(Cl)COP(=O)(OCC(C)Cl)OCC(C)Cl (stereo unspecified)	inactive	–
C[Si]1(C)O[Si](C)(C)O[Si](C)(C)O[Si](C)(C)O[Si](C)(C)O1	inactive	–
O=C(C=Cc1ccccc1)OCCc1ccccc1	inactive	–
CC(C)c1ccc(O)c(C(C)C)c1	inactive	–
CC(=O)OCCc1ccccc1	inactive	–
C=C(C)OC(C)=O	inactive	–
CCC1COC(=O)O1 (stereo unspecified)	inactive	–
CCCCCCCCCC(C)=O	inactive	–
Cc1c[nH]c(=O)[nH]c1=O	inactive	–
O=C(O)CC(C(=O)O)S(=O)(=O)O (stereo unspecified)	inactive	–
C=CC(=O)O[C@H]1C[C@@H]2CC[C@@]1(C)C2(C)C	–	100 µM (active)
C=CC(=O)OCCCCCCCCCC	inactive	–
CC(=O)CC(=O)Nc1ccccc1C	inactive	–
CCCC(CC)c1ccccc1 (stereo unspecified)	inactive	–
COc1cc(O)c(C(=O)c2ccccc2)cc1S(=O)(=O)O	inactive	–

Compound	outcome	AC50
O=C1CCCN1C1CCCCC1	inactive	–
CC1CCC(C(C)(C)S)C(=O)C1 (stereo unspecified)	inactive	–
CCC(C)c1ccccc1 (stereo unspecified)	inactive	–
O=S(=O)(O)c1ccc(Nc2nc(Nc3ccc(C=Cc4ccc(Nc5nc(Nc6ccc(S(=O)(=O)O)cc6)nc(N(CCO)CCO)n5)cc4S(=O)(=O)O)c(S(=O)(=O)O)c3)nc(N(CCO)CCO)n2)cc1	inactive	–
CC(C)(CO)COC(=O)C(C)(C)CO	inactive	–
Clc1cc(Cl)c(Cl)c(Cl)c1Cl	inactive	–
O=C(O)C1CCC(C(=O)O)CC1 (stereo unspecified)	inactive	–
CC1=CP(=O)(c2ccccc2)CC1 (stereo unspecified)	inactive	–
CCCCNS(=O)(=O)c1ccc(C)cc1	inactive	–
CCOC(=O)c1ccccc1C	inactive	–
c1ccc2sc(SSN3CCOCC3)nc2c1	–	64.8 µM (active)
CC(C)CCOCc1ccccc1	inactive	–
O=C(O)/C=C/c1ccccc1	inactive	–
Nc1ccc(C(=O)O)cc1	inactive	–
CCCCC(CC)COS(=O)(=O)O (stereo unspecified)	inactive	–
CC(C)[N+](C)(CCOC(=O)C1c2ccccc2Oc2ccccc21)C(C)C	inactive	–
